Test results: PubChem BioAssay AID1508600 (Functional Genomics Laboratory (NCATS/FGL), 2020)
The whole screen tested about 53,000 sequences, of which about 3,700 (7%) were called active. This is one part of a sample in which actives are shown more often than they occur.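 The calls were made as follows: active = gene knockdowns whose robust z-score for IL-1 alpha signal is at least 2 or at most -2, so actives lie on both sides; inactive = the rest.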

assay: Components of the Cytosolic LPS Sensing Pathway: Gene Identification via Genome-wide siRNA Screen; settings: RAW264.7 macrophages, IL-1a HTRF, actives lie on both sides, screened at 100 nM (by protocol), cells primed 5 h with Pam3CSK4 first;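 also: robust z of the log signal after scaling to non-targeting control siRNA wells of the plate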
Summary of the method: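 Cells (RAW264.7, 1×10^4 per well) were transfected with siRNA at 100 nM and cultured 48h at 37 degrees C. Pam3CSK4 was added for 5 hours; LipidA transfection followed for 24 hour. IL-1a was then measured by HTRF.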

Sequence	z-score
AGCUGCUCUGAGUUAGAAATT against Scd2	0.934 (inactive)
CGGAUCUGAGAUAAAGACGTT against Arsj	1 (inactive)
CCCAAAACGGUAGCUUAAGTT against Rcc1	-0.0143 (inactive)
GCUCUGAUGUCAACCUUCCTT against Fam174c	-2.23 (active)
GAUGGUCAUUGAUGUCCUUTT against Rps24	-0.694 (inactive)
GGCAAACCGACAGACUUCUTT against Riok1	-0.033 (inactive)
GGUAUUUCUUUGUGGUGCUTT against Ptch2	1.45 (inactive)
CGGACACAUUGACUGAAUATT against Adgrl1	-1.45 (inactive)
GGCUGAAAGAUUGUAUUGATT against Rwdd2b	-0.601 (inactive)
GCAGUUACUUAUCAUCUGGTT against Inca1	0.00859 (inactive)
CCAGAUGCAGUCACAAGUCTT against Klf4	0.843 (inactive)
GCUAGUGCGCAUGUUUCUCTT against Rasgrp2	0.621 (inactive)
GGAAUACUCCAGUAUCUCCTT against 9130401M01Rik	-0.753 (inactive)
GGUUCUAAUUAGAGAAACATT against Tcte1	0.461 (inactive)
GGCCUGUAAAAACUAUUGGTT against Mcpt4	0.122 (inactive)
GGUUCACAUGUACAUUAAATT against Cracd	-0.156 (inactive)
GGACCCAGAGAAGAUCAAATT against Etfrf1	0.514 (inactive)
GCUAAUAAUGGUCAAAGCCTT against Prrt3	-0.963 (inactive)
GGAUCCGAACAUCCUCAGGTT against Hr	-2.22 (active)
CCAAUGACUUCUGGUUAGATT against Tdpoz1	0.665 (inactive)
GGUACUGACGCAUCUGAGGTT against Spata5l1	1.53 (inactive)
GGUCGGUGUUUUAUCUGCUTT against Slc17a9	-3.2 (active)

Sequence	z-score
GCAUCCCGACUACAAGUACTT against Sox21	-2.06 (active)
GGGACAAAGAGAUACACAUTT against 9530056K15Rik	1.11 (inactive)
GGCAGAGCUUGGAGUAUCUTT against Gtpbp4	1.31 (inactive)
GGAACAGAAGUCAAGUGGATT against Acsm5	2.69 (active)
GGUAGAGAACCAGAGGCAUTT against Ninj2	-0.164 (inactive)
CCUAGAGAUUGGUAUGUACTT against Tmem132e	-2.1 (active)
UUCAAAUAAACUCUCUGCUTT against Krtap31-2	0.802 (inactive)
GGGAAAAUCCACUUUUAAGTT against Hs2st1	-0.0469 (inactive)
GCCCUUAUUAAACCAUUUGTT against Usp9x	-0.641 (inactive)
AACCAGAGGUCCUAAAUACTT against Mmp28	-0.948 (inactive)
GGUGUUCUUGAGCUGUGAGTT against Igfbp7	-2.32 (active)
GCAGAAAAACCUGUGAAAATT against Pcnp	1.57 (inactive)
GCUUAUUUCGCCUAUGUGGTT against Slc24a2	-1.11 (inactive)
GCUGCUGGAGUGCAACUAATT against Tradd	0.391 (inactive)
GCAAACUCGGACUUUCAAATT against Lamtor3	0.443 (inactive)
GCUUCAUCGAACAAGUCGCTT against Pcbd1	0.715 (inactive)
GGGAUACUUUUUAUUCAGGTT against Nmu	-0.0461 (inactive)
GGAGACAACCUGUACUCAGTT against Zfp352	-3.18 (active)
GGACAUUCUUUAAGAAGAUTT against Tjp3	-0.584 (inactive)
GGCACCUGUUAAAAAUGAATT against Prag1	-0.771 (inactive)
GGCUCUCUGUCUGGAAAAGTT against Vcan	-1.25 (inactive)
GGACUUCUAAAAAUCUCUGTT against Gabrb2	0.746 (inactive)

Sequence	z-score
GGAGAAGAGCCUUCUCAAGTT against Srsf4	2.05 (active)
GAAAAAAUGCCAGCUGUGGTT against Sec61b	0.379 (inactive)
GGUUAUUUGGAAGUGCUACTT against Esx1	2.81 (active)
GCUGUGGUAAACUGAAACUTT against Glis2	-1.89 (inactive)
UGGGAAGGUGCUCACUGAGTT against Dnph1	-2.53 (active)
GCAACUAGCGUGUGUUCCUTT against Arpc1a	2.4 (active)
GCUUUUUGUGAAACUGGCCTT against Pstpip2	0.191 (inactive)
GGACUUGAUCAAUGGCUAUTT against Wscd1	-0.043 (inactive)
GGGACAAUACCAAUUUCUCTT against Car15	-0.209 (inactive)
GGCAGGAAAUUCAUUUUAATT against Zfy2	-1.43 (inactive)
CCAUCCUCAACAAGAUCGATT against Rab4b	2.25 (active)
CCACUUCCGAUGAGCCAGATT against Mrps10	-3.31 (active)
GGAGAAUCCUGUUUUUUGUTT against Elp4	0.43 (inactive)
GGAGAUUCUGUAGGUUAUUTT against Lrat	0.0632 (inactive)
GCAAAUCAUUUAGGACCCATT against Amer2	-2.54 (active)
GGAGUUUGUGAAUAAAUGUTT against Map2k2	0.177 (inactive)
GGACCUCACAAUGAGUAUGTT against Thtpa	1.23 (inactive)
GGAUGAGGUGAACUGAGGGTT against Tmem150b	0.777 (inactive)
GGAAAAUUCAGUUUAAUCCTT against Glt8d1	0.438 (inactive)
GGAUGACUACAAAUGCAAATT against E230015B07Rik	-0.155 (inactive)
GGCCGAAUCACAGAAACUCTT against Mrps18a	1.87 (inactive)
GCUGGUUUCAUCCGCCAUATT against Dvl3	1.18 (inactive)

Sequence	z-score
GCCUAUCUGUGACUGACCUTT against LOC433501	-0.171 (inactive)
GGGACUGGAUCCUUGAUAUTT against Ebi3	0.677 (inactive)
GCACAAAUGGGAAUACGACTT against Klhl36	-0.94 (inactive)
CGUGGAUGAGAACUAACCUTT against Rpl31	1.24 (inactive)
GCUGUGUGGACAAAGUCUGTT against Clec4b1	-0.398 (inactive)
GGGAUAAUAAUGUUGAUUGTT against Mrc1	-0.152 (inactive)
GCUCCUCUCAGGUGUACGATT against B9d2	2.23 (active)
GGCCUGUUUUGAAGUAGAATT against B630019K06Rik	0.352 (inactive)
GGUGUAGAAUAGGACAAAUTT against Ntsr2	0.43 (inactive)
GCAAAGAGGCCUAAUUGAATT against B2m	1.16 (inactive)
CCGUCUAUUAGUGAAGAUGTT against Pex1	0.0157 (inactive)
GGCCUAAGGCUGUGAAUGUTT against D2hgdh	-2.59 (active)
GGUCAAACUUCAAUAGACATT against Zkscan6	2.01 (active)
GGACAAUUCCAUGCUUCCCTT against Il24	-0.00641 (inactive)
GCCGUAUCGAUUCUAUUUCTT against Slc6a17	1.09 (inactive)
GCCAGUAGUAGUAGAAUAATT against Gm4841	0.997 (inactive)
GCCGUAUGGCAGGUAUUUUTT against Tmem266	3.27 (active)
GGGCUGAUGAGCAAAGCAUTT against Setd4	-1.01 (inactive)
CGCAGAGAAGGUCAUUAAATT against Il1f5	0.519 (inactive)
GGGUUCUGGGAAGGUAUAUTT against Olfr705	-2.54 (active)
GGCCAAGGACAUUAUAAAUTT against Scly	-0.585 (inactive)
GGUCUUCUUAGCUUUUUUUTT against Plppr1	-0.713 (inactive)

Sequence	z-score
GGUGAUAAAGUCAUUCCACTT against Adh1	0.759 (inactive)
GGACCUAAACUGUCAGGAGTT against Eif3g	0.15 (inactive)
GCCGUAAGCUAGGAUCUGGTT against 1700065D16Rik	0.787 (inactive)
GGAUCUGGUACCCACCCAATT against Jak2	-1.63 (inactive)
GGUUGGAAAUGAAAUCAAUTT against Erc2	2.36 (active)
GGUCCUACAUCUCCUUCGATT against Cars	-0.194 (inactive)
CCAUUUUAACCAAUGGUGUTT against Olfr572	-1.06 (inactive)
GCAUCAGAGGGAUUUCACUTT against Slc35d3	-2.68 (active)
GGCCCAUUGUUUGAGCCCATT against A530013C23Rik	-0.961 (inactive)
GGCUACCAAGGCAGUUUCCTT against Glis1	-1.35 (inactive)
GGAGGGUACUCACAGGAAATT against Olfr411	-2.05 (active)
GCUAAGAAUAGGAGUUAGATT against Ift57	0.419 (inactive)
GGACUCCUCCCAAGACGAATT against Avil	-0.118 (inactive)
GGACUUGAAGAACUGUUAUTT against Hspa13	-0.0642 (inactive)
CCAGGAAUCUAGAUAAUAGTT against BC031181	-1.05 (inactive)
GGCAUCUUUCACAGUUUUGTT against Hspa12b	2.13 (active)
GGUCGUAUGGUGCUCAAGATT against Pira1	-1.76 (inactive)
GCAUGUGACCUCGUCUUGCTT against Apbb2	-1.04 (inactive)
GGCCGAAAGAUAAAAACAGTT against Rad51d	0.173 (inactive)
GCAGAUCACUGGAGUAAACTT against Spz1	-0.381 (inactive)
